This is an account of results in PubChem BioAssay.

Assay [1] deals with Wnt5a (protein binding on small-molecule microarray). In words: small molecules binding Wnt5a protein – biophysical, small-molecule microarray, 635/667 nm fluorescence, primary screen (AID 1142).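 Also: fluorescence read at 667 nm with signal to noise per printed feature.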 The note with it: 635 nm fluorescence, higher = more signal.
Assay [2] is described as follows: ATP-based viability of Huh7 replicon cells – cell-based, CellTiter-Glo luminescence, basal, 48 h, cytotoxicity control for HCV replication inhibitor project, primary screen (AID 1143).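 Also: Huh7 hepatoma cells carrying a hepatitis C replication reporter with no stimulus; test concentration not given here.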 The note with it: higher = more signal, called active from +8 up or from −8 down.
A short description of assay [3]: Pseudomonas biofilm growth suppression – PAO1 strain, BacTiter-Glo luminescence, LB-PBS, primary screen (AID 1144). The note with it: P. aeruginosa PAO1 biofilm, 12 h, higher = more signal.
Assay [4] in a line: basal CRE-LacZ reporter activity in PC12 – cell-based, unstimulated, primary screen (AID 1145). The note with it: no forskolin, luminescence, 4.5 h, higher = more signal, called active from +8 up or from −8 down.
Assay [5] in a line: forskolin-driven CRE-LacZ activity in PC12 – cell-based, CRE-LacZ reporter, forskolin-stimulated, primary screen (AID 1146).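 Also: PC12 cells with 6xCRE LacZ reporter stimulated by forskolin 10 µM; beta-galactosidase reporter signal reflecting CREB driven transcription.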 The note with it: luminescence, 4.5 h, higher = more signal, called active from +8 up or from −8 down.
Assay [6] concerns the target Streptavidin (Streptomyces avidinii) (UniProt P22629). Put plainly: compounds binding control protein streptavidin – biophysical, small-molecule microarray, 635/667 nm fluorescence, artefact control for SMM compound annotation, primary screen (AID 1147).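 Also: signal reflects streptavidin binding to arrayed compounds as a control protein.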 The note with it: higher = more signal.
Assay [7] can be described thus: probe aInhba binding on compound microarray – biochemical, small-molecule microarray, 635/667 nm fluorescence, primary screen (AID 1148).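 Also: score merges 667nm spot fluorescence with signal-to-noise for antibody binding to printed compounds.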 The note with it: higher = more signal.
Assay [8] addresses Torsin-1A (Homo sapiens) (UniProt O14656). Put plainly: TOR1A wild-type binding on microarray – cell lysate, small-molecule microarray, lysate, 635/667 nm, primary screen (AID 1149). The note with it: COS7 hTOR1A-WT lysate, 635 nm fluorescence, higher = more signal.
Assay [9] shares this target. In words: torsin A mutant lysate binding on microarrays – cell lysate, small-molecule microarray, COS7 lysate, 635/667 nm fluorescence, primary screen (AID 1150).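 Also: score pools 667 nm emission and signal to noise measuring lysate protein binding.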 The note with it: COS7 hTOR1A mutant lysate, 635 nm fluorescence, higher = more signal.
Assay [10] concerns Sonic hedgehog protein (Shh). In words: Sonic hedgehog microarray binding compounds – biochemical, small-molecule microarray, 635/667 nm fluorescence, primary screen (AID 1151).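 Also: Shh protein binding to compounds spotted on small-molecule microarray slides; score combines spot fluorescence intensity with signal-to-noise across triplicate slides.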 The note with it: 635 nm fluorescence, higher = more signal.
Assay [11] is described as follows: optical density shifts of acrAB sulA E. coli – strain DRC41, OD650, 48 h, E. coli filamentation inducer project, primary screen (AID 1152).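 Also: E. coli MC1000 strain DRC41 lacking acrAB efflux pump and sulA.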 The note with it: higher = more signal, called active from +8 up or from −8 down.
Assay [12] can be described thus: probe aLefty1 binding on compound microarray – biochemical, small-molecule microarray, 635/667 nm fluorescence, primary screen (AID 1153).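 Also: score merges spot fluorescence with signal-to-noise ratio from the scanned slide images.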 The note with it: higher = more signal.
A short description of assay [13]: plasmodial surface anion channel blockers, osmotic lysis – cell-based, P. falciparum Indochina, OD700, 1 h, primary screen (AID 1154). The note with it: P. falciparum Indochina infected RBC osmotic lysis, higher = more signal, called active from +8 up or from −8 down.
Assay [14] is described as follows: plasmodial surface anion channel blockers, osmotic lysis – cell-based, P. falciparum Indochina, OD700, 2 h, primary screen (AID 1155).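 Also: lysis reports solute entry through the parasite surface anion channel PSAC.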 The note with it: P. falciparum Indochina infected erythrocytes, higher = more signal, called active from +8 up or from −8 down.
The nature of assay [15]: changes in parasitized red cell lysis, either direction – P. falciparum Indochina, OD700, 3 h, PSAC antagonist project, primary screen (AID 1156). The note with it: P. falciparum-infected erythrocytes, osmotic lysis, higher = more signal, called active from +8 up or from −8 down.
Assay [16] is described as follows: plasmodial surface anion channel blockers, osmotic lysis – cell-based, P. falciparum Indochina, OD700, 18 h, primary screen (AID 1157). The note with it: P. falciparum Indochina infected erythrocytes, osmotic lysis OD700, 18 h; higher = more signal, called active from +8 up or from −8 down.
Assay [17] can be described thus: S6 kinase pathway phospho-S6 level changes – cell-based, A549, cytoblot, luminescence, serum-stimulated, primary screen (AID 1158).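 Also: serum-stimulated A549 lung adenocarcinoma cells; signal is phosphorylated S6 detected by cytoblot immunostaining with HRP secondary.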 The note with it: 5 h, higher = more signal.
Assay [18] concerns the target NADPH oxidase 2 (Homo sapiens) (UniProt P04839). Put plainly: compounds shifting NOX2 Amplex Red fluorescence – cell-based, HEK293-NOX2, PMA-stimulated, NOX inhibitor project, primary screen (AID 1159). Also: test concentration not given here. The note with it: 45 min, higher = more signal, called active from +8 up or from −8 down.
The target of assay [19] is NADPH oxidase 4 (Homo sapiens) (UniProt Q9NPH5). Put plainly: compounds shifting NOX4 Amplex Red fluorescence – cell-based, HEK293-NOX4, tetracycline-induced, NOX inhibitor project, primary screen (AID 1160). The note with it: HEK293-NOX4, Amplex Red H2O2 fluorescence, 45 min; higher = more signal, called active from +8 up or from −8 down.
Chain of NADPH oxidase 4 (Homo sapiens) (Q9NPH5 whole entry, looked up): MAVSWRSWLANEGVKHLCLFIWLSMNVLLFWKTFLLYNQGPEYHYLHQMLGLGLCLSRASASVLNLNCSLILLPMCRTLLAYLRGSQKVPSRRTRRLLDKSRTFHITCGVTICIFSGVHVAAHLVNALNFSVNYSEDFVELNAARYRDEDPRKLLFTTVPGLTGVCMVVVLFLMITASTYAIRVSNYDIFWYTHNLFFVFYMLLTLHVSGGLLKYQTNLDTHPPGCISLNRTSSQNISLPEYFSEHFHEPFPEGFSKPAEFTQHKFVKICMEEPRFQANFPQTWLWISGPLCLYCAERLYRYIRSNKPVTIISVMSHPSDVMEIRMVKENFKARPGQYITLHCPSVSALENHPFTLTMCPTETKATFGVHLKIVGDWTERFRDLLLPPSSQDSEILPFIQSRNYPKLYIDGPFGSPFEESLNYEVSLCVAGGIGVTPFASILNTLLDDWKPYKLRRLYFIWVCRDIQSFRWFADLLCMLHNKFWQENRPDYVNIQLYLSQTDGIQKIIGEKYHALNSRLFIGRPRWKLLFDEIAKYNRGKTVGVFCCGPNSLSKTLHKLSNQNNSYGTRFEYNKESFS
For assay [20], the target named is NADPH oxidase 5 (Homo sapiens) (UniProt Q96PH1). Put plainly: compounds shifting NOX5 Amplex Red fluorescence – cell-based, HEK293-NOX5, NOX inhibitor project, primary screen (AID 1161). The note with it: HEK293-NOX5, ionomycin, 45 min, higher = more signal.
Chain of NADPH oxidase 5 (Homo sapiens) (Q96PH1 whole entry, looked up): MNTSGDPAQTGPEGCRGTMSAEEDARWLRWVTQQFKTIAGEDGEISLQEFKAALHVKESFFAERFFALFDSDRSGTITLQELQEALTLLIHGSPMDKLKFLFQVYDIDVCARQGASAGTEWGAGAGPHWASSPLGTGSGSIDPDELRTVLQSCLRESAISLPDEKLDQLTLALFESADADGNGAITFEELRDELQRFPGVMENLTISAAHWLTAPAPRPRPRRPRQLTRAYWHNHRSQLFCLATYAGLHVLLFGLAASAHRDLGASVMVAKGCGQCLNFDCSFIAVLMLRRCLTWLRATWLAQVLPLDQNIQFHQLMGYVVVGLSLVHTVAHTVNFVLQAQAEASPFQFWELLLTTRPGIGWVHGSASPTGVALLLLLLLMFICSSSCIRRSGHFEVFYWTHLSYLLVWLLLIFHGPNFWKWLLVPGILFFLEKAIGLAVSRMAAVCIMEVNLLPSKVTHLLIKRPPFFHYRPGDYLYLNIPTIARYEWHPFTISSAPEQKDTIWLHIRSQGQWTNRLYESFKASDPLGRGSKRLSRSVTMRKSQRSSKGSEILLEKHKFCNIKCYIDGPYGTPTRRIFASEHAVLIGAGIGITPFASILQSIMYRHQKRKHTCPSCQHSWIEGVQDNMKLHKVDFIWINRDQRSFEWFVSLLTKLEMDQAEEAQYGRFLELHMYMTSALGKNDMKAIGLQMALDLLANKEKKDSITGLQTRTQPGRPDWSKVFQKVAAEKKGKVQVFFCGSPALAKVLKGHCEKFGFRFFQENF

Calls of active or inactive are those of the source. Unless noted, no rule for the calls is given here.

Chain of NADPH oxidase 2 (Homo sapiens) (P04839 whole entry, looked up): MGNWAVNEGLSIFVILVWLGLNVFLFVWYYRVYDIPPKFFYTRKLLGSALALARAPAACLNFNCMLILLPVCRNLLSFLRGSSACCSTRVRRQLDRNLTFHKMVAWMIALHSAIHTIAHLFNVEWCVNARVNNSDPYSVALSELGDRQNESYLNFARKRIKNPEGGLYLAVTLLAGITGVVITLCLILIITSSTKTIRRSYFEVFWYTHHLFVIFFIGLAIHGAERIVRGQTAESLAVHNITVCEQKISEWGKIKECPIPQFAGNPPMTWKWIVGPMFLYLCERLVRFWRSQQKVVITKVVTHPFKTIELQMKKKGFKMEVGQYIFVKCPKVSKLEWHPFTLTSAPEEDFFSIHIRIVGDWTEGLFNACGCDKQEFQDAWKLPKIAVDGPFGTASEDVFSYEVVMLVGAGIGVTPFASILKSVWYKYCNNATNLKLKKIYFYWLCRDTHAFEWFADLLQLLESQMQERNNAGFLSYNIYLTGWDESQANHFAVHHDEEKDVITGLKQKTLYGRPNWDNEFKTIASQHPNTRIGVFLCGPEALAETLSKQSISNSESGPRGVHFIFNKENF
Chain of Streptavidin (Streptomyces avidinii) (P22629 whole entry, looked up): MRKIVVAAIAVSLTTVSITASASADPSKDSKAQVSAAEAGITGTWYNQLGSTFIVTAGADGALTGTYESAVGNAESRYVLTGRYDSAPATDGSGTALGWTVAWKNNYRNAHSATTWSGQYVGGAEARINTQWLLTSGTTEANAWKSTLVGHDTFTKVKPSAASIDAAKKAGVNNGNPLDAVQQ
Chain of Torsin-1A (Homo sapiens) (O14656 whole entry, looked up): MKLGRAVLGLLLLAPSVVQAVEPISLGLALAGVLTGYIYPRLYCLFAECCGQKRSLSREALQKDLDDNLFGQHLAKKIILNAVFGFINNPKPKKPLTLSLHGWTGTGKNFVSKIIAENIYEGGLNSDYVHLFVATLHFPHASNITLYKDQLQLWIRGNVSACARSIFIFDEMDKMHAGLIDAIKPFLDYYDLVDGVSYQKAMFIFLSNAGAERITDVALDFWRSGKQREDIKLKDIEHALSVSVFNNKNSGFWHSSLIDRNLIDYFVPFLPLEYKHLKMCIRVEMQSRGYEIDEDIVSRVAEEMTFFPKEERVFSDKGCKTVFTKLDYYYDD

Regarding `COc1ccc(COC(=O)NN=C2C[C@@H](O)[C@@H](O)[C@@H]3[C@@H]4C(=O)N(C5CCCCC5)C(=O)[C@@H]4CC[C@@H]23)cc1`, the composite z-score in assay [1] is 0.0311; in assay [6] it was 0.576; in assay [7], -0.0774; in [8] it was -0.367; in assay [9], 0.223; in assay [10], -0.791. Moreover, the composite z-score in [12] turned out to be 0.94. In addition, the z-score was -0.252 (inactive) in assay [2]; 0.755 (inactive) in [3]; 2.32 (inactive) in assay [4]; 0.0868 (inactive) in assay [5]; -0.83 (inactive) in assay [11]; 6.59 (inactive) in assay [13]. Moreover, the z-score in assay [14] was 1.25 (inactive); in [15], 0.101 (inactive); in [16], 0.622 (inactive); in assay [17] it was -0.185; in assay [18], -0.623 (inactive); in assay [19], -0.069 (inactive). Besides, the z-score in assay [20] was determined as 0.391.

For `CC(CCN1CCCc2nc(C)c(C)cc21)=NO[C@@H](C)c1cn([C@H](CO)Cc2ccccc2)nn1`, the composite z-score in assay [1] was found to be 0.0241; in assay [6], 0.525; in [7], 0.153; in assay [8], 0.639; in [9], 0.686; in assay [10], 0.71. In [12], this compound came in with a composite z-score of -0.193. Further, the z-score in [2] was -0.0864 (inactive); in [3] it was 0.0842 (inactive); in [4], -1.21 (inactive); in assay [5], -0.82 (inactive); in assay [11], 1.15 (inactive); in assay [13] it was 0.202 (inactive). For the same compound, the z-score in [14] was 0.0178 (inactive); in assay [15], 0.0882 (inactive); in assay [16], 0.392 (inactive); in [17], 0.137; in assay [18] it was -0.588 (inactive); in assay [19], 0.313 (inactive). Also, the z-score in assay [20] came to 0.351.

For the compound `CCOC(=O)CCN1C(=O)[C@H]2[C@H]3[C@H](O)[C@H](O)CC(=NNC(=O)OCc4ccccc4)[C@H]3CC[C@H]2C1=O`, the composite z-score in assay [1] was 0.126; in assay [6], -0.362; in assay [7], -0.0781; in assay [8] it was 1.95; in [9], 2.44; in [10], 0.968. Also, the composite z-score in [12] was -0.0162. Also, the z-score in assay [2] was -1.31 (inactive); in assay [3], -0.326 (inactive); in [4], 1.07 (inactive); in [5] it was -0.253 (inactive); in assay [11] it was -0.351 (inactive); in assay [13], 0.992 (inactive). The z-score in assay [14] is 0.0095 (inactive); in assay [15], 0.0794 (inactive); in assay [16], 0.0606 (inactive); in assay [17], -0.707; in [18], 1.28 (inactive); in assay [19], 0.327 (inactive). Further, in assay [20], the z-score stood at 0.595.

Regarding `Cc1ccc(S(=O)(=O)N[C@@H]2COC(=O)CC=C[C@@H](C)[C@H](NS(=O)(=O)c3ccc(C)cc3)COC(=O)[C@H](C)NC(=O)CC=C[C@H]2C)cc1`, the composite z-score was -0.0175 in [1]; -0.508 in assay [6]; -0.121 in assay [7]; -0.0787 in assay [8]; 0.0835 in [9]; 0.427 in assay [10]. Besides, in assay [12], the composite z-score was -0.147. In addition, the z-score was 0.218 (inactive) in assay [2]; -0.88 (inactive) in assay [3]; -0.38 (inactive) in assay [4]; -0.863 (inactive) in assay [5]; 0.328 (inactive) in [11]; -0.434 (inactive) in [13]. Also, the z-score is -0.159 (inactive) in assay [14]; -0.207 (inactive) in assay [15]; 0.106 (inactive) in assay [16]; 0.378 in assay [17]; -6.49 (inactive) in assay [18]; 0.375 (inactive) in assay [19]. The z-score in assay [20] is -0.545.

Consider `O=C1C[C@@H](O)[C@@H](O)[C@@H]2[C@@H]3C(=O)N(Cc4ccccc4)C(=O)[C@@H]3CC[C@H]12`, for which the composite z-score was 0.0217 in [1]; 0.636 in assay [6]; -0.0719 in assay [7]; 0.176 in assay [8]; 0.37 in [9]; 0.718 in [10]. Further, the composite z-score in assay [12] was -0.147. The z-score in [2] was -0.3 (inactive); in [3], -0.473 (inactive); in assay [4] it was -0.293 (inactive); in assay [5], -0.497 (inactive); in [11], -0.675 (inactive); in [13], 1.56 (inactive). In addition, the z-score in assay [14] was 0.586 (inactive); in [15], 0.215 (inactive); in assay [16], 0.526 (inactive); in [17], -0.254; in [18], 2.31 (inactive); in assay [19], -0.79 (inactive). The z-score in assay [20] is 0.127.

Regarding `Cc1ccc(C(C)C)n1C(=O)OC(C)(C)C`, the composite z-score is 0.211 in [1]; 0.963 in assay [6]; -0.176 in assay [7]; 0.356 in assay [8]; 0.196 in assay [9]; 0.675 in [10]. For the same compound, the composite z-score in assay [12] was -0.0934. Further, the z-score in assay [2] was -0.841 (inactive); in assay [3] it was -1.5 (inactive); in [4] it was -0.708 (inactive); in [5] it was 0.686 (inactive); in assay [11], -0.241 (inactive); in assay [13], -0.446 (inactive). For the same compound, the z-score in assay [14] is -1.44 (inactive); in assay [15], -0.165 (inactive); in assay [16], -1.53 (inactive); in assay [17], 1.04; in assay [18], -0.137 (inactive); in [19], 0.209 (inactive). In addition, the z-score in assay [20] was 0.674.

Consider `CO[C@H]1COC(=O)CC=C[C@@H](C)COC(=O)[C@H]2CCCN2C(=O)CC=C[C@H]1C`, for which the composite z-score in assay [1] is 0.203; in [6], -0.547; in assay [7], -0.108; in [8], 2.24; in [9], 2.95; in [10] it was 1.79. The same compound had a composite z-score in assay [12] of -0.217. Moreover, the z-score in [2] was 0.0653 (inactive); in assay [3], 0.106 (inactive); in [4], -0.837 (inactive); in assay [5] it was -1.05 (inactive); in [11] it was 0.694 (inactive); in assay [13] it was -0.567 (inactive). Further, the z-score was -0.25 (inactive) in assay [14]; -0.521 (inactive) in assay [15]; 0.0572 (inactive) in assay [16]; 0.43 in assay [17]; -0.166 (inactive) in [18]; 0.32 (inactive) in [19]. Besides, in [20], the z-score is 0.364.

With `CCOC(=O)[C@H](Cc1ccccc1)NC(=O)CCC1CC(OC(=O)NCc2cccc3ccccc23)CC2(CCCC(COC(=O)NCc3ccc4c(c3)OCO4)O2)O1` (stereo not given in full), the composite z-score in assay [1] was 0.123; in assay [6], -0.0007; in assay [7], -0.0762; in assay [8], 0.0755; in [9], -0.497; in assay [10], 0.466. In [12], this compound yielded a composite z-score of 0.0686. The z-score is -0.301 (inactive) in assay [2]; -0.548 (inactive) in assay [3]; -0.0767 (inactive) in [4]; -0.0564 (inactive) in [5]; 1.21 (inactive) in [11]; 0.509 (inactive) in assay [13]. The z-score is -0.255 (inactive) in assay [14]; -0.336 (inactive) in assay [15]; -0.12 (inactive) in [16]; 0.184 in [17]; 0.691 (inactive) in assay [18]; 0.538 (inactive) in assay [19]. For the same compound, the z-score in [20] was determined as 0.712.
